Hit rate of the full screen: of about 69,000 compounds, about 420 (0.61%) showed an effect of 50% or more. The list comes from a sample in which strong results are over-represented; it also holds similar structures and randomly drawn compounds.

The assay concerns the target T1, Histidine--tRNA ligase (Leishmania infantum) (UniProt A4I591).
T1 sequence (whole entry): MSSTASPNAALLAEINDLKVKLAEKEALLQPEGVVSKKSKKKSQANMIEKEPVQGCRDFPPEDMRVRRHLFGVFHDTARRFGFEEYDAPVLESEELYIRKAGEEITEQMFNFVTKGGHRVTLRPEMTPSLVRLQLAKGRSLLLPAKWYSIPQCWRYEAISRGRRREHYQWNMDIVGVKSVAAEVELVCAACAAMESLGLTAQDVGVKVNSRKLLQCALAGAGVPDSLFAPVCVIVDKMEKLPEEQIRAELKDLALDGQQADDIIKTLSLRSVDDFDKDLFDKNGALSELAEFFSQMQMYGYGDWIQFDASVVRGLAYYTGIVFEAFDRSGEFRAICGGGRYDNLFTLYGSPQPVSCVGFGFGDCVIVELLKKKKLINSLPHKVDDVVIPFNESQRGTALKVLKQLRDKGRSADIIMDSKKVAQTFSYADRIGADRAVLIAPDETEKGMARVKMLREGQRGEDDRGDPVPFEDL
Briefly: Leishmania infantum Histidine tRNA synthetase (LdHisRS). It counts as functional. On the set-up: scale not given: in the data most compounds retested in dose-response had high values. As to conditions: 30 µM.
For the compound `CCOc1ccc(-c2c(C#N)c(N)nc3c2COCC3)cn1`, the Percent Effect amounted to 21.7%. Then `Cc1cccc(Cl)c1NC(=O)Cn1cc(C(=O)O)ccc1=O`, with 18.3%.

As to `O=C(C1CCOCC1)N1C[C@H]2CCC[C@@]2(COc2ccccn2)C1`, the Percent Effect was found to be 0%. Turning to `Cc1ccc(CN2CC[C@H]3[C@H]2CCN3S(C)(=O)=O)s1`, the Percent Effect came to 20%. `CCc1oc(C(=O)N2CC[C@H]3CC[C@@H](C2)N3)cc1CN(CC)CC`: the Percent Effect amounted to 12.6%. Turning to `Cn1cc(CNc2cnn(CCO)c2)c(-c2ccncc2)n1`, the Percent Effect was determined as 21.9%. Consider `NC(=O)CS(=O)(=O)Cc1csc(-c2ccc(F)cc2)n1`, for which the Percent Effect worked out at 16.9%. Then `Cc1csc(NC(=O)CN2CCc3nn(C)c(=O)cc3C2)n1`, with 24.2%. Consider `CCC1=N[C@@]2(CC[C@@H]3CN(Cc4ccc(F)cc4)C[C@@H]32)C(=O)N1C`, for which the Percent Effect stood at 8.18%. Consider `CN1CCCC1c1cccc(Cc2ccccc2F)n1` (centres undefined), for which the Percent Effect worked out at 16.7%. Then `O=C(Nc1ccc(=O)n(Cc2ccccc2Cl)c1)C1CC1`, with 114%; and `COCCOc1ccc(F)cc1NCc1nc2ccccc2n1C`, with 13.2%; and `Cc1nn(-c2ccccc2)c2c1C(c1ccc(C(=O)O)cc1)CC(=O)N2` (centres undefined), with 18.4%. On to `Cc1noc(C(C)Nc2ccc3oc(C)nc3c2)n1` (centres undefined), for which the Percent Effect was determined as 106%. For `O=C(NC1CCCC1)N1C[C@H]2CN(c3ccccn3)C[C@@]2(C(=O)O)C1`, the Percent Effect came to 3.92%.

Consider `Cc1cc(=O)n(C)cc1NC(=O)Cc1cccc(F)c1`, for which the Percent Effect is 68.5%. As to `CC(=O)c1ccc(C(=O)N2C[C@@H]3CC[C@H](C2)N(CC2CCC2)C3)s1`, the Percent Effect is 19.2%. `CC(C)NC(=O)[C@@H]1C[C@@H]2CCN(Cc3ccoc3)C[C@H]2O1`: the Percent Effect stood at 17.3%. The result for `Cc1ccc(-c2ncc(C(=O)N3CCCN4CCC[C@H]4C3)c(O)n2)cc1` reads 11%; that for `Cc1ccc(-n2c(COCC(=O)O)nc3c(C)cccc32)nc1`, 25%.

As to `CCn1nnc2c1C(COCC(=O)N(C)C)CN(Cc1ccco1)C2` (centres undefined), the Percent Effect is 50.9%.

As to `O=C1CC[C@H]2[C@H](CCN2C(=O)C2CCOCC2)N1Cc1ccncc1`, the Percent Effect stood at 17.5%.

For the compound `Cn1cc(CN2CCC[C@]3(C(=O)O)CN(c4ncccn4)C[C@@H]3C2)cn1`, the Percent Effect was found to be 27.8%. On to `Fc1cccc(N2C[C@H]3CCN(c4cccnc4)C[C@H]3C2)c1`, for which the Percent Effect is 61.5%. For `COc1cccc(OCC(=O)N(C)c2cccnc2N(C)C)c1`, the Percent Effect turned out to be 10.2%.

On to `Cc1noc(C)c1CN1CC[C@H]2OCC[C@@H](C(=O)N3CCCO3)[C@H]2C1`, for which the Percent Effect is 20%. As for `CNC(=O)[C@H]1CC[C@@H]2[C@@H](CCN2c2ncccn2)O1`, the Percent Effect stood at 14%. Consider `CNc1nc2c(s1)C(c1ccccc1F)CC(=O)N2` (centres undefined), for which the Percent Effect came to 70%. The result for `CNc1cc2c(nn1)CCN(C(=O)c1cc(F)cc(F)c1)C2` reads 21.3%; that for `CCOCC(=O)N1C[C@@H]2CC[C@H](Oc3ccccc3)[C@@H]2C1`, 26.3%.

For `O=C1CC(c2ccc(C(=O)O)cc2)c2ncn(-c3ccccc3F)c2N1` (centres undefined), the Percent Effect worked out at 51.7%. As for `COc1cccn(CC(=O)N2CCCC3(CCOCC3)C2)c1=O`, the Percent Effect amounted to 98.9%. Then `O=C(c1ccco1)N1C[C@@H]2[C@@H](C1)OCC(=O)N2Cc1cccnc1`, with 20.4%; and `Cc1noc(C)c1CN1C[C@@H]2CC[C@H](C1)N(Cc1cc(F)cc(F)c1)C2`, with 24.7%; and `CCS(=O)(=O)N1CC[C@@H]2[C@H](CC1)N(CC(C)C)CCS2(=O)=O`, with 10.5%. On to `CCc1ccc2c(C3CN(CC4CCC4)C3)ncn2c1`, for which the Percent Effect worked out at 69.8%. In the case of `CN1C(=O)CO[C@H](c2ccc(NC(=O)Nc3ccccc3)cc2)[C@H]1CO`, the Percent Effect was determined as 14.9%. Take `COCCN1CCCc2sc(C(=O)NCC3CCCO3)nc21` (centres undefined): the Percent Effect turned out to be 52.8%.

For the compound `CN(C)C(=O)N1C[C@@H]2CC[C@H](C1)N(C(=O)c1c(Cl)cccc1Cl)C2`, the Percent Effect is 8.06%. On to `CN(C)C(=O)N1C[C@@H]2CC[C@H](C1)N(S(=O)(=O)c1cccnc1)C2`, for which the Percent Effect turned out to be 12.1%.

`CN1CCC/C1=N\S(=O)(=O)c1ccc(NC(=O)c2ccc(F)cc2)cc1`: the Percent Effect came out at 15.6%. Then `CCc1ncc2c(n1)CN(c1nnc(C)c(C)c1C#N)CC2`, with 12%; and `CN(C)CCN1CCO[C@H]2CCN(C(=O)c3cccs3)CC[C@@H]21`, with 15.4%. Regarding `Cn1c(=O)c2c(n3ncnc13)NC(=O)CC2c1ccc(F)cc1` (centres undefined), the Percent Effect was 6.9%.

As for `Nc1ccc(C(=O)N2C[C@@H]3CC[C@H](C2)N(Cc2ccccc2)C3)cn1`, the Percent Effect was 9.57%. Regarding `COc1ccccc1CC(=O)N1CC[C@H](O)[C@]2(CCCO2)C1`, the Percent Effect was 18.8%.

With `Cc1ccc(C)c(OC(C)C(=O)NCCNc2cccnc2)c1` (centres undefined), the Percent Effect was determined as 60.6%.

With `Cc1ccc(-c2nc(CN3CCc4nn(C)c(=O)cc4C3)no2)cc1`, the Percent Effect stood at 52.4%.

Consider `c1ccc2sc(N3CCCN(c4ncnc5c4CCNC5)CC3)nc2c1`, for which the Percent Effect turned out to be 57.1%. For the compound `COCCC(=O)N1C[C@@H]2COC[C@]2(COCc2cccnc2)C1`, the Percent Effect came to 10.7%. As for `Cn1ccnc1CN1C(=O)CO[C@H]2CN(CCCc3ccccc3)C[C@H]21`, the Percent Effect was 17.6%. As for `COCCn1ccc(NC(=O)Nc2ccccn2)n1`, the Percent Effect was 13.2%. In the case of `CC(C)c1cc(NC(=O)CN2CCc3ccccc3C2)on1`, the Percent Effect is -2.74%.

As to `CNC(=O)CN1CC[C@H]2CN(C(=O)c3ccc(C)cc3)C[C@H]2C1`, the Percent Effect worked out at 9.72%. The result for `O=S1(=O)C[C@@H]2[C@H](C1)N(Cc1cc(F)cc(Cl)c1)CCN2CCO` reads 0%; that for `Fc1cnc(N2C[C@@H]3C[C@@H](c4nc(C5CC5)cs4)O[C@@H]3C2)nc1`, 7.55%; that for `Cn1ccc2c(-c3cc(N)nc(N4CCOCC4)n3)ccnc21`, 19.1%. As for `CCn1ncnc1C1CC(=O)NCc2nc(N3CCOCC3)sc21` (centres undefined), the Percent Effect is 25.3%. Then `Cc1ccc(-c2nc(CN3CCc4cnc(C)nc4C3)no2)cc1`, with 21.4%; and `Cc1nnc(NCc2ccccc2F)c(C#N)c1C`, with 49.5%. Turning to `Cc1csc(CN2CC[C@H]3C(=O)N(c4cccnc4)CCO[C@H]3C2)n1`, the Percent Effect is 23.1%.

For the compound `CCCn1nccc1C(=O)N1CCN(C(=O)C2CC2)[C@@H]2CS(=O)(=O)C[C@@H]21`, the Percent Effect turned out to be 0%. Regarding `CC1=C(C#N)C(=O)NC(=O)/C1=C\c1c(C)nn(-c2ccccc2)c1O`, the Percent Effect was 43.3%. With `CN1CCCCC1c1cncc(N2CCC(O)CC2)n1` (centres undefined), the Percent Effect was 14.5%.

In the case of `c1cncc(NCCNC2CSCCSC2)c1`, the Percent Effect was 74.3%. Take `CN1CCN(C(=O)[C@@H]2CC[C@@H]3[C@@H](CCN3c3ncccn3)O2)CC1`: the Percent Effect was determined as 14%. For `Cc1cc(CN2CCc3cncnc3C2)on1`, the Percent Effect came out at 24%. `Cc1nc(C(=O)N2C[C@@H]3CN(S(C)(=O)=O)CCO[C@@H]3C2)cs1`: the Percent Effect was 8.77%. Turning to `CC(C)CN1CCC(NCCNc2cccnc2)CC1`, the Percent Effect worked out at 9.76%.
